Measurements from PubChem BioAssay (NCI).
The panel holds about 79,000 compounds, 15% with a hit somewhere; the sample as a whole holds those more often. No stated cut-off is given here; in the data, active means growth inhibition above about 70%; inactive means the rest.

How the values were obtained:
[1] = NCI Yeast Anticancer Drug Screen. Data for the rad50 strain (AID 155);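 further: 0% = growth of vehicle-only cultures of the same strain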; conditions: S. cerevisiae rad50 strain growth inhibition, stronger effect = higher value; at 50.0 µM unless noted
Outline: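 Growth of the mutant yeast was measured after compound exposure and referenced to vehicle-treated cultures.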

[2] = NCI Yeast Anticancer Drug Screen. Data for the mec2-1 strain (AID 157); conditions: S. cerevisiae mec2-1 strain, stronger effect = higher value; at 50.0 µM unless noted
Outline: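 Yeast mec2-1 mutant treated with compound. Readout: growth inhibition vs vehicle controls.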

[3] = NCI Yeast Anticancer Drug Screen. Data for the sgs1 mgt1 strain (AID 161);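 further: 0% = growth of cultures given vehicle only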; conditions: S. cerevisiae sgs1 mgt1 strain, stronger effect = higher value; at 50.0 µM unless noted
Outline: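 Inhibition of yeast growth, normalised to vehicle-treated controls, is reported for a strain bearing genetic alterations in DNA damage repair.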

[4] = NCI Yeast Anticancer Drug Screen. Data for the cln2 rad14 strain (AID 165);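 further: 0% = growth equal to vehicle treated cultures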; conditions: S. cerevisiae cln2 rad14 strain, stronger effect = higher value; at 50.0 µM unless noted
Outline: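 cln2 rad14 yeast strain; compound exposure; growth inhibition read vs vehicle controls.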

[5] = NCI Yeast Anticancer Drug Screen. Data for the bub3 strain (AID 167); conditions: S. cerevisiae bub3 mutant strain, stronger effect = higher value; at 50.0 µM unless noted
Outline: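 Whole-cell yeast assay. The mutant strain was incubated with compounds, and growth inhibition was determined by comparison with vehicle-treated cells.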

[6] = NCI Yeast Anticancer Drug Screen. Data for the mlh1 rad18 strain (AID 175); conditions: S. cerevisiae mlh1 rad18 strain growth inhibition, stronger effect = higher value; at 50.0 µM unless noted
Outline: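 Yeast w/ defined DNA-repair lesions; compound exposure; growth vs vehicle controls → % inhibition.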

Measured: growth inhibition

Cc1cc(=O)oc2nn(CCO)c(C)c12
inactive: [1] -35.3% | [2] -17.6% | [3] -10.1% | [4] -41.9% | [5] -10.6% | [6] -13.7%

CCN(CC)CC(=O)Nc1cc(Cl)ccc1OC
inactive: [1] -4% | [2] -19.8% | [3] -5.75% | [4] -35.3% | [5] 8.9% | [6] -6.25%

O=C(Cc1ccc([N+](=O)[O-])cc1)Nc1cccc(O)c1
inactive: [1] -4.85% | [2] 29.2% | [3] -4.9% | [4] -13.5% | [5] 47.4% | [6] 14.8%
